The results in this text go back to PubChem BioAssay (NCATS).

The nature of test [1]: Cell Viability - SK-N-SH (AID 435; calls by dose curve;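 also: potency is read from the fitted curve at half-maximal effect; compound exposure lasted 40 h at 37 °C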). The conditions noted are these: SK-N-SH neuroblastoma cell viability qHTS. The essentials:
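SK-N-SH neuroblastoma cells (1500/well) treated 40 h at 37 °C in complete medium; viability read as cellular ATP by CellTiter-Glo luminescence. Normalized to DMSO and 100 uM tamoxifen; AC50 from Hill fits of qHTS concentration-response.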

A short description of test [2]: Cell Viability - N2a (AID 540).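 Also: plate controls were DMSO alone for no effect and tamoxifen control for full effect; nearly all actives have a fitted effect of over 45% in size.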 The following applies: N2a mouse neuroblastoma cell viability; activity change, negative = cytotoxicity: at 92.2 µM (top of the series). The essentials: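 N2a mouse neuroblastoma, 1500 cells/well, 5 hr settle; compound 40 hr, 37 °C; CellTiter-Glo 20 min RT; luminescence; Hill-fit AC50.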
The nature of test [3]: Cell Viability - Renal Proximal Tubule (AID 545). Also: nearly all actives have a fitted effect of over 40% in size. The following applies: renal proximal tubule cells viability; series mostly up to 91.7 µM. The essentials:
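Rat renal proximal tubule primary cells, 1000/well, exposed to compounds for 40 hr at 37 °C in complete medium; cellular ATP read by CellTiter-Glo luminescence. AC50 from concentration-response fitted with standard Hill equation.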

Test [4] in a line: Cellular Toxicity (caspase-3) Jurkat (AID 655).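 Also: cells exposed to compound for 16 h at 37 °C before reading.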 The conditions noted are these: Jurkat caspase-3 activation, luminescence; caspase-3 activation: at 92.2 µM (top of the series), DMSO = 0%, tamoxifen = 100%. The essentials: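 Jurkat cells (5000/well) in complete medium exposed 16 h at 37 C; caspase-3/7 activity read by Caspase-Glo luminescence after 20 min at room temperature. Normalized to DMSO and 100 uM tamoxifen; AC50 from Hill fits.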

A short description of test [5]: Cellular Toxicity (caspase-3) MRC-5 (AID 659). The following applies: MRC-5 cells, luminescence, normalized: DMSO 0%, 10 µM staurosporine 100%; series mostly up to 91.7 µM. In outline:
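Luminescent Caspase-Glo 3/7 read-out (1 h, room temperature) after a 16 h, 37 °C compound exposure of MRC-5 lung fibroblasts at 1500 cells/well. Concentration-response AC50 from Hill equation; 0% DMSO, 100% 10 uM staurosporine.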

In test [6] the target is Cytochrome P450 3A4 (Homo sapiens) (UniProt P08684). Put plainly: qHTS Assay for Inhibitors and Substrates of Cytochrome P450 3A4 (AID 884). Also: % is scaled to controls: 0 for no effect and ±100 for the full control effect; nearly all actives have a fitted effect of over 50% in size. The conditions noted are these: recombinant CYP3A4, Luciferin-PPXE luminescence; series mostly up to 57.1 µM. In outline:
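Luminescent readout of luciferin produced by CYP3A4 (20 nM) dealkylation of Luciferin-PPXE, 25 uM (its KM). NADPH-driven reaction ran 60 min at RT after 10 min compound preincubation; data scaled to 57 uM ketoconazole as 100% inhibition.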

A short description of test [7]: Cell Viability - LYMP2-001 (AID 921).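 Also: 0% = DMSO only and full inhibition = tetraoctylammonium bromide control wells; nearly all actives have a fitted effect of over 70% in size.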 The following applies: LYMP2-001 lymphoblastoid cell viability; series mostly up to 92.2 µM. In outline: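 Human lymphoblastoid LYMP2-001 cells, 2500 per well, in complete medium, treated 24 h at 37 C. Viability from cellular ATP by CellTiter-Glo luminescence; AC50 from Hill-equation fits of qHTS concentration-response.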
The nature of test [8]: MultiTox-Fluor Cytotoxicity Assay - LYMP1-002 - Dead Cells (AID 960).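 Also: 0% = DMSO and 100% = tetraoctylammonium bromide; nearly all actives have a fitted effect of over 60% in size.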 The following applies: LYMP1-002 lymphoblastoid cells, dead-cell protease fluorescence; series mostly up to 46.1 µM. In outline: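 Readout: fluorescence at 485/520 from cell-impermeant bis-AAF-R110 cleaved by proteases leaking from damaged cells. LYMP1-002 lymphoblastoid line, 16 hr compound treatment at 37 C, concentration-response in qHTS format; Hill-equation AC50 values.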

Test [9] can be described thus: Cell Viability - LYMP2-005 (AID 967).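 Also: plate controls were DMSO only for no effect and 92 µM tetraoctylammonium bromide control for full effect.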 The following applies: LYMP2-005 lymphoblastoid cell viability; series mostly up to 92.2 µM. The essentials:
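Human lymphoblastoid LYMP2-005 cells, 2,500 per well in complete medium, rested 5 h at 37C then compound-treated 24 h at 37C. Intracellular ATP read by CellTiter-Glo luminescence after 30 min at room temperature; AC50 from Hill-equation fits of concentration-response data.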

Test [10] in a line: Cell Viability - LYMP2-015 (AID 971).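 Also: 0% = DMSO only and full effect = 92 µM tetraoctylammonium bromide; nearly all actives have a fitted effect of over 55% in size.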 The conditions noted are these: LYMP2-015 lymphoblastoid cell viability; series mostly up to 92.2 µM. The essentials:
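qHTS cytotoxicity: 2500 cells/well, 5 hr 37 C, compound 24 hr 37 C, CellTiter-Glo 30 min RT, luminescence. Loss of ATP = toxicity; AC50 via standard Hill fit.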

A short description of test [11]: Cell Viability - LYMP2-002 (AID 977).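 Also: compound exposure lasted 24 h at 37 °C; plate controls were DMSO only for no effect and 92 µM tetraoctylammonium bromide for full effect.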 The conditions noted are these: LYMP2-002 lymphoblastoid cell viability, qHTS; series mostly up to 92.2 µM. In outline: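 Human lymphoblastoid cells (2500/well) in complete medium were preincubated 5 hr at 37 C, then exposed to compounds for 24 hr at 37 C. Intracellular ATP was read by CellTiter-Glo luminescence; AC50 came from Hill-equation concentration-response fits.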

The nature of test [12]: Cell Viability - LYMP2-010 (AID 981). Also: % is scaled to controls: 0 for no effect and ±100 for the full control effect; nearly all actives have a fitted effect of over 55% in size. The following applies: LYMP2-010 lymphoblastoid cell viability, qHTS; series mostly up to 92.2 µM. The essentials:
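qHTS cytotoxicity, 1536-well: 2500 cells/well, 5 hr settle, 24 hr compound at 37 C, CellTiter-Glo 30 min RT, luminescence read. Decrease in ATP = toxicity; AC50 via standard Hill equation. Positive control tetraoctylammonium bromide.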

A short description of test [13]: Cell Viability - LYMP2-020 (AID 986).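 Also: plate controls were DMSO only for no effect and tetraoctylammonium bromide at 92 µM for full effect; nearly all actives have a fitted effect of over 55% in size.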 The conditions noted are these: series mostly up to 92.2 µM. In outline: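 qHTS, 2500 cells/well; 5 hr then 24 hr compound exposure, 37 C; CellTiter-Glo luminescence after 30 min RT; ATP decrease taken as cytotoxicity; AC50 via Hill equation; tetraoctylammonium bromide positive control.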
Test [14] is described as follows: Cell Viability - LYMP2-022 (AID 987).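 Also: 0% = DMSO alone and full effect = tetraoctylammonium bromide at 92 µM; nearly all actives have a fitted effect of over 55% in size.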 The following applies: LYMP2-022 lymphoblastoid cell viability; series mostly up to 92.2 µM. In outline:
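Luminescent ATP read-out (CellTiter-Glo, 30 min, RT) after 24 hr, 37 C compound exposure of 2500 human lymphoblastoid cells/well in complete medium. Cytotoxicity taken as concentration-dependent ATP loss; AC50 from standard Hill equation.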

Test [15] can be described thus: qHTS assay for small molecule agonists of retinoid X receptor alpha signaling (AID 588544). The conditions noted are these: HEK293T RXRa-UAS-bla, beta-lactamase reporter, 18 h; 530 nm emission.
Test [16] concerns the target Thyroid hormone receptor beta (Homo sapiens) (UniProt P10828). The test can be described thus: qHTS assay for small molecule agonists of thyroid hormone receptor beta signaling (AID 588545; calls by dose curve;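 also: 0% = DMSO only and 100% = 10 nM T3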). The following applies: TR-UAS-bla GripTite HEK 293, beta-lactamase ratio, agonist mode, 18 h; series mostly up to 76.7 µM. In outline: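 TR-UAS-bla-GripTite HEK 293 cells in medium with 2% charcoal/dextran FBS, 0.1 mM NEAA and 1 mM sodium pyruvate were treated with titrated compounds for 18 hrs at 37 C. Beta-lactamase reporter was read with CCF4 dye (ex 405, em 460/530 nm); EC50 from Hill fits.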

Test [17] shares this target. The test can be described thus: qHTS assay for small molecule antagonists of thyroid hormone receptor beta signaling (AID 588547; active = well fitted inhibition curve with a large enough effect in the signal ratio, with a control signal flat, not every such curve was filed as active; the % refers to the signal ratio;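 also: cells stimulated with 0.4 nM T3 agonist during compound exposure; % is scaled to controls: 0 for no effect and ±100 for the full control effect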). The conditions noted are these: TR-UAS-bla HEK293, beta-lactamase ratio, antagonist mode, 18 h. In outline:
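Inhibition of T3-driven (0.4nM final) beta-lactamase reporter activity was measured over 0.59 nM to 92 uM compound after 18 h at 37 C. The cells were GripTite HEK293 TR-UAS-bla in charcoal/dextran-stripped serum, with CCF4 ratio read-out and IC50 from Hill fits.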

The target in test [18] is Tumor necrosis factor (Homo sapiens) (UniProt P01375). The test can be described thus: qHTS assay to identify small molecules that stimulate Tumor Necrosis Factor-alpha (TNF-alpha) secretion (AID 651757; active = well fitted curve in the direction sought with a large enough effect in the signal ratio; the % refers to the signal ratio; also: 0% is about no effect). The following applies: Human cells, HTRF 665/615 ratio; series mostly up to 92.2 µM. The essentials:
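THP-1 cells, 3000/well; compound 17 hrs, 37 C; add cryptate/XL665 anti-TNF-alpha antibody pair; 3 hr RT; TR-FRET (HTRF) read of secreted TNF-alpha. Quantitative HTS format.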

Test [19] is described as follows: qHTS assay for small molecule antagonists of retinoid X receptor alpha signaling (AID 588546; active = well fitted inhibition curve with a large enough effect in the signal ratio, with a control signal flat, not every such curve was filed as active; the % refers to the signal ratio;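 also: cells stimulated with 9-cis-retinoic acid as agonist; % is scaled to controls: 0 for no effect and ±100 for the full control effect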). The conditions noted are these: HEK293T RXRa-UAS-bla, beta-lactamase ratio, antagonist mode; measured here: W530 green channel, cytotoxicity proxy. The essentials: (§1)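 Beta-lactamase reporter inhibition, read as CCF4 fluorescence ratio (ex 405, em 460/530 nm) after 2 h at RT. HEK293T UAS-bla cells, 2500/well, were stimulated with 9-cis-RA at 500 or 100 nM final alongside test compound for 18 h at 37 C.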

The target of test [20] is Retinoic acid receptor RXR-alpha (Homo sapiens) (UniProt P19793). The description is as above. The conditions noted are these: HEK293T RXRa-UAS-bla, beta-lactamase ratio, antagonist mode. The essentials:
as §1

The structures appear in SMILES notation. Values joined by “and” are separate entries in the source; they are usually repeats but may differ in a detail not shown here. Equal values may be shown once. Records with an inconclusive call do not appear. Active and inactive are the calls of the source. Unless noted, calls follow the shape of the dose curve; as a rule, active = well fitted curve in the direction sought with a large enough effect; inconclusive = small, poorly fitted or top-dose-only effect, or another doubt; inactive = no such curve, though single readings can be large; an effect the other way counts as inactive or inconclusive.

Sequence of Tumor necrosis factor (Homo sapiens) (P01375 whole entry, looked up): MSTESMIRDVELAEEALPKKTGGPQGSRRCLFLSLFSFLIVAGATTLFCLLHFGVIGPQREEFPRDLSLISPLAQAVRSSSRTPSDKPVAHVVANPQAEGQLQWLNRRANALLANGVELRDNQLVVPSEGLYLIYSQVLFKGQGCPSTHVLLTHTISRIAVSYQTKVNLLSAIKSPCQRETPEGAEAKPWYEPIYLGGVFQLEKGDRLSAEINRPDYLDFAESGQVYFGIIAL
Sequence of Retinoic acid receptor RXR-alpha (Homo sapiens) (P19793 whole entry, looked up): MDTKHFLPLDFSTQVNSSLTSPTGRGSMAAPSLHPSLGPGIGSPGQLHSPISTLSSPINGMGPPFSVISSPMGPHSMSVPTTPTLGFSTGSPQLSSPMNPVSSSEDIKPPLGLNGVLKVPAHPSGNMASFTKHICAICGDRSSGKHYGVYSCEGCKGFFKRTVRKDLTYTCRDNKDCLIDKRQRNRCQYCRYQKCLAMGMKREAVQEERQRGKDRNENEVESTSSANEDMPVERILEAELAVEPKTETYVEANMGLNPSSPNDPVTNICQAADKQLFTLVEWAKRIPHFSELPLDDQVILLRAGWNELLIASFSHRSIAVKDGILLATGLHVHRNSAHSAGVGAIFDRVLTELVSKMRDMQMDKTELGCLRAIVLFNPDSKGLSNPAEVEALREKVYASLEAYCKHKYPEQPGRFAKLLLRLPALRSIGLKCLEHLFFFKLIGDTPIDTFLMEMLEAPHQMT
Sequence of Cytochrome P450 3A4 (Homo sapiens) (P08684 whole entry, looked up): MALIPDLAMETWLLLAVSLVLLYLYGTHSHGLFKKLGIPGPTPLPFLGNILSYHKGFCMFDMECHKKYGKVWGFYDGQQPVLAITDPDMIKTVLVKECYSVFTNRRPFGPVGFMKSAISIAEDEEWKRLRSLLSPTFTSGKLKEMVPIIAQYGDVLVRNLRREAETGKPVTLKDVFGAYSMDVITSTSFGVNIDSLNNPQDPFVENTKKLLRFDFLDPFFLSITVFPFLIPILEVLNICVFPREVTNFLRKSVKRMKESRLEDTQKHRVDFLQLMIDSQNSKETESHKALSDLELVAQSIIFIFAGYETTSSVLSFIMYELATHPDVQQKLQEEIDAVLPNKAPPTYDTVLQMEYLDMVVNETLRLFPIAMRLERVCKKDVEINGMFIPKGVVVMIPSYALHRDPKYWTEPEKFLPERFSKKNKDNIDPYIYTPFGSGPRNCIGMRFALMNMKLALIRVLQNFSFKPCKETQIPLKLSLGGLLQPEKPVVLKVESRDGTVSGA
Sequence of Thyroid hormone receptor beta (Homo sapiens) (P10828 whole entry, looked up): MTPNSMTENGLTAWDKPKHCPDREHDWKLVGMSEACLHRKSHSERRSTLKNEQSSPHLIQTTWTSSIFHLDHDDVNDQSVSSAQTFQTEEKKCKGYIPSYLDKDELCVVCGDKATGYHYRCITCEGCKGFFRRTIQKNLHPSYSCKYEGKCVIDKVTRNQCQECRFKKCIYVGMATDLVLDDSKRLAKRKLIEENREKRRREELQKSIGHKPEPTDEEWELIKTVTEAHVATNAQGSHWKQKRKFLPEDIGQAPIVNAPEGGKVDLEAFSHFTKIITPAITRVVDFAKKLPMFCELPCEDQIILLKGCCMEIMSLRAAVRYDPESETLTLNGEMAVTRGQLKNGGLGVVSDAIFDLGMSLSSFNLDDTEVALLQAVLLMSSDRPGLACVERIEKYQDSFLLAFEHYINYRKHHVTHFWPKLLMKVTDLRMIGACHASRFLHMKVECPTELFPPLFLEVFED

Consider `C=CC=O`, for which the Potency in test [1] was > 92 µM (inactive). The Potency entry in [2], in [6], in [7], in test [8], in [9] and in [10] was “inactive” each time. In addition, the Potency result in [11], in test [12], in [13], in test [14] and in [16] was “inactive” throughout. In addition, the result in test [3], in test [5] and in [18] was inactive. Also, the caspase-3 activation in test [4] is 13.2% (inactive). Also, in test [15], the max response is -0.594%. For the same compound, the activity change % (negative = inhibition) in [17] is 2.84% (inactive).

`CCCN(CCC)c1c([N+](=O)[O-])cc(C(F)(F)F)cc1[N+](=O)[O-]`: in test [1], the Potency was > 92 µM (inactive). Also, the Potency result in [2], in test [7], in test [8], in test [9], in test [10] and in test [11] was “inactive” each time. For the same compound, the Potency result in test [12], in test [13], in [14] and in [16] was “inactive” in each case. Besides, the result in [3] and in [18] was inactive. The caspase-3 activation in test [4] was 2.21% (inactive). In addition, the max response is -17.3% and 1.94% in [15]; -6.59% and -3.08% in [19]; 0.285% (inactive) and -10.3% (inactive) in test [20]. Besides, the activity change % (negative = inhibition) in test [17] is 9.18% (inactive) and -4.26% (inactive).

In the case of `C(CCOCC1CO1)COCC1CO1` (stereo not drawn), the Potency in test [1] is 27.7 µM (inactive). The Potency result in test [2], in test [6], in test [7], in test [8], in [9] and in test [10] was “inactive” each time. For the same compound, the Potency result in [11], in test [13] and in test [16] was “inactive” each time. For the same compound, the call in test [3] and in test [18] was inactive. The caspase-3 activation in test [4] is 15.1% (inactive). For the same compound, the values for the max response in test [15], in test [19] and in test [20] were -1.76%, 5.96% and 15.6% (inactive), respectively. In test [17], the activity change % (negative = inhibition) is 16.3% (inactive).

For the compound `CSSC`, in test [1], the Potency was > 92 µM (inactive). Further, the Potency entry in test [2], in test [6], in [7], in test [8], in [9] and in [10] was “inactive” each time. The Potency result in test [11], in test [12], in [13], in [14] and in test [16] was “inactive” throughout. For the same compound, the compound was called inactive in test [3], in test [5] and in test [18]. Moreover, in [4], the caspase-3 activation is -0.115% (inactive). The max response in test [15] is 1.16%; in [19] it was -12.8%; in test [20] it was 7.08% (inactive). The activity change % (negative = inhibition) in test [17] is -18.7% (inactive).

For the compound `ClC(Cl)Br`, the Potency in test [1] is > 92 µM (inactive). Moreover, the Potency result in test [2], in [6], in test [7], in test [8], in [9] and in [10] was “inactive” throughout. Besides, the Potency entry in test [11], in test [12], in test [13], in test [14] and in test [16] was “inactive” in each case. For the same compound, the outcome in [3] and in test [18] was inactive. In addition, in test [4], the caspase-3 activation was 0.703% (inactive). For the same compound, the max response in test [15] was -4.86%; in [19], 1.73%; in test [20], 5.56% (inactive). Moreover, the activity change % (negative = inhibition) in [17] is 9.06% (inactive).

Consider `O=C(O)C(Br)Br`, for which the Potency result in test [2], in test [6], in test [7], in test [8], in [10] and in test [11] was “inactive” each time. Besides, the Potency entry in [12] and in [13] was “inactive” in each case. Further, the call in [3], in [5] and in test [18] was inactive. In addition, the caspase-3 activation in [4] was 6.46% (inactive). Moreover, the max response is -1.1% in [15], -1.6% in test [19] and 6.61% (inactive) in test [20]. Moreover, the activity change % (negative = inhibition) in test [17] was 8.3% (inactive).

As to `CCOP(=O)(OCC)OCC`, in test [1], the Potency is > 92 µM (inactive). In addition, the Potency entry in test [2], in test [6], in test [7], in test [8], in test [9] and in test [10] was “inactive” throughout. Further, the Potency result in [11], in test [12], in test [13], in test [14] and in test [16] was “inactive” in each case. For the same compound, the compound was classed as inactive in test [3], in test [5] and in test [18]. For the same compound, the caspase-3 activation in test [4] is -0.738% (inactive). The max response in test [15] was -8.04% and -7.35%; in test [19] it was 9.41% and -13.4%; in test [20], 10.3% (inactive) and -4.1% (inactive). In addition, the activity change % (negative = inhibition) in [17] was -0.564% (inactive) and 12.2% (inactive).
